A short description of assay [1]: sensitizers of A549 cells to miR-34 induction, primary screen, imaging, A549 dox-inducible miR-34, nuclei and caspase counts (AID 1347080). Also: test concentration not given here. The note with it: A549 miR-34 inducible, Hoechst nuclei count, 48 h.
The nature of assay [2]: survival rescue of mitochondrial mutant cells in low glucose, primary screen, MELAS cybrids, Rieske KO mouse fibroblasts, CellTiter-Glo (AID 1508586;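 active = mean z-score across replicates of 1.96 or higher in either the MELAS or the Rieske mutant cell line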;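 also: test concentration not given here; z relative to plate mean and SD of compound and empty wells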).
Assay [3] is described as follows: viability rescue of complex I mutant cybrids, primary screen, cell-based, galactose medium, ATP luminescence (AID 1645843;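 active = z-score of at least 1.8 in each of two replicates, scored against plate mean and spread of sample wells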;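 also: positive z means more ATP and so rescue of galactose-driven cybrid death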). The note with it: complex I mutant cybrid cells, 72 h, stronger effect = higher value.
Setting [4] is: stronger effect = lower value, cell number ratio, induced over uninduced.
Setting [5] is: measured here: relative caspase fold change +Dox/-Dox.
The mark [6] stands for this setting: measured here: total cells with miR-34 induction, stronger effect = lower value.
[7] abbreviates: measured here: total cells without miR-34 induction.
Where [8] appears, read: MELAS cybrid survival, CellTiter-Glo 48 h, stronger effect = higher value.
The mark [9] stands for this setting: Rieske KO mouse fibroblast survival, CellTiter-Glo 72 h.

Values joined by “and” are separate entries in the source; they are usually repeats but may differ in a detail not shown here. Identical values can stand only once. Active and inactive are the calls of the source.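 The calls were made as follows, unless noted: active = compounds whose cell count with miR-34 switched on is under 0.7 times the count with it off; inactive = the rest.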

Regarding `CCn1cc(CNC(=O)Nc2nnc(C(C)(C)C)s2)cn1`, the fold change in assay [1] (setting [4]) is 0.886 (inactive); in assay [1] (setting [5]) it was 2.1. In addition, the cell count in assay [1] (setting [6]) is 8600; in assay [1] (setting [7]), 9710. Moreover, the z-score in assay [2] (setting [8]) is 0.641 (inactive); in assay [2] (setting [9]) it was -0.73; in assay [3] it was -0.6 (inactive).

On to `O=C(Nc1n[nH]c(-c2ccccc2)n1)N1CCN(c2ccc(F)cc2)CC1`, for which the fold change in assay [1] (setting [4]) was 0.826 (inactive); in assay [1] (setting [5]), 1.21. For the same molecule, the values for the cell count in assay [1] (setting [6]) and in assay [1] (setting [7]) were 6770 and 8190, respectively. For the same molecule, the z-score in assay [2] (setting [8]) is -0.373; in assay [2] (setting [9]) it was 4.03; in assay [3], 0.11 (inactive).

For `Cc1cc(CN(C)C(=O)c2cc(-c3cnn(C(C)C)c3)nc3cc(F)ccc23)on1`, the values for the fold change in assay [1] (setting [4]) and in assay [1] (setting [5]) were 0.883 (inactive) and 1.43, respectively. For the same molecule, the cell count in assay [1] (setting [6]) was 8520; in assay [1] (setting [7]), 9660. In addition, the z-score in assay [2] (setting [8]) is -1.12 (inactive); in assay [2] (setting [9]), 0.385; in assay [3], -0.48 (inactive).

Turning to `CNc1ccnc(-c2cnn(CC(=O)Nc3cc(C)nn3C)c2)n1`, the fold change in assay [1] (setting [4]) is 0.867 (inactive); in assay [1] (setting [5]) it was 1.09. For the same molecule, the cell count in assay [1] (setting [6]) was found to be 8660; in assay [1] (setting [7]), 9980. Besides, the results for the z-score in assay [2] (setting [8]), in assay [2] (setting [9]) and in assay [3] were -0.389 (inactive), -1.16 and -0.515 (inactive), respectively.

Consider `CC(NC(CCc1ccccc1)C(=O)O)C(=O)N1CCCC1C(=O)O` (stereo not given), for which the fold change was 0.974 (inactive) and 0.933 (inactive) in assay [1] (setting [4]); 2.22 and 0.554 in assay [1] (setting [5]). For the same molecule, the cell count in assay [1] (setting [6]) was 9670 and 8080; in assay [1] (setting [7]), 9920 and 8660. Further, the z-score in assay [2] (setting [8]) was 0.277 (inactive); in assay [2] (setting [9]), 0.0621; in assay [3], 0.69 (inactive).

As to `CCOC(=O)c1c(C)nn(-c2ccc(N)cc2)c1C`, the fold change in assay [1] (setting [4]) was 0.897 (inactive); in assay [1] (setting [5]), 0.586. The cell count came out at 8580 in assay [1] (setting [6]) and 9570 in assay [1] (setting [7]). Further, the z-score in assay [2] (setting [8]) is -0.251 (inactive); in assay [2] (setting [9]), -0.884; in assay [3], -0.7 (inactive).

On to `CN(Cc1cnc2ccccc2n1)C(=O)Nc1n[nH]c(-c2ccco2)n1`, for which the fold change is 0.886 (inactive) in assay [1] (setting [4]) and 0.927 in assay [1] (setting [5]). In addition, the cell count in assay [1] (setting [6]) turned out to be 8010; in assay [1] (setting [7]) it was 9030. Moreover, the results for the z-score in assay [2] (setting [8]), in assay [2] (setting [9]) and in assay [3] were -0.974, 3.4 and 0.175 (inactive), respectively.

Consider `Nc1[nH]c(=O)[nH]c(=O)c1N`, for which the fold change is 0.894 (inactive) in assay [1] (setting [4]) and 0.315 in assay [1] (setting [5]). Further, the cell count came to 8900 in assay [1] (setting [6]) and 9960 in assay [1] (setting [7]). The z-score in assay [2] (setting [8]) is 0.368 (inactive); in assay [2] (setting [9]) it was 0.648; in assay [3], 0.84 (inactive).

Take `CC(=O)[C@]1(O)Cc2c(O)c3c(c(O)c2C(OC2CC(N)C(O)C(C)O2)C1)C(=O)c1ccccc1C3=O` (stereo not given in full): the fold change in assay [1] (setting [4]) is 0.995 (inactive) and 0.89 (inactive); in assay [1] (setting [5]), 0.907 and 1.04. For the same molecule, the cell count in assay [1] (setting [6]) is 734 and 2090; in assay [1] (setting [7]) it was 738 and 2350. For the same molecule, the z-score in assay [2] (setting [8]) is 2.4 (active); in assay [2] (setting [9]) it was -0.525; in assay [3], -1.88 (inactive).

Take `Cc1nc(NC(=O)NCc2cccc(C(F)(F)F)c2)nn1C`: the fold change in assay [1] (setting [4]) was 0.922 (inactive); in assay [1] (setting [5]) it was 1.12. In addition, the results for the cell count in assay [1] (setting [6]) and in assay [1] (setting [7]) were 9110 and 9880, respectively. Moreover, the z-score was 0.0413 (inactive) in assay [2] (setting [8]), 1.4 in assay [2] (setting [9]) and 0.45 (inactive) in assay [3].

On to `Fc1cccc(F)c1-c1nc2c(cnn2Cc2cccs2)[nH]1`, for which the values for the fold change in assay [1] (setting [4]) and in assay [1] (setting [5]) were 0.88 (inactive) and 2.16, respectively. The cell count in assay [1] (setting [6]) came to 8590; in assay [1] (setting [7]), 9770. In addition, the z-score in assay [2] (setting [8]) was -0.231 (inactive); in assay [2] (setting [9]), 0.598; in assay [3], -0.555 (inactive).

As for `O=C(Nc1nncs1)NC1Cc2ccccc2C1`, the fold change in assay [1] (setting [4]) is 0.87 (inactive); in assay [1] (setting [5]), 1.52. Also, the cell count in assay [1] (setting [6]) amounted to 8130; in assay [1] (setting [7]), 9340. The z-score is -0.741 (inactive) in assay [2] (setting [8]), -0.221 in assay [2] (setting [9]) and -0.6 (inactive) in assay [3].

As to `CC(C)=CCn1cnc(=N)c2[nH]cnc21`, the fold change in assay [1] (setting [4]) was 0.911 (inactive); in assay [1] (setting [5]) it was 0.79. For the same molecule, the cell count stood at 8970 in assay [1] (setting [6]) and 9850 in assay [1] (setting [7]). The z-score in assay [2] (setting [8]) was -0.546 (inactive); in assay [2] (setting [9]) it was -0.741; in assay [3] it was 1.17 (inactive).

For `Cc1ccc2c(C(=O)N3C[C@H]4CC[C@H]3C4)cc(-c3cnn(C(C)(C)C)c3)nc2c1`, the fold change is 0.854 (inactive) in assay [1] (setting [4]) and 1.66 in assay [1] (setting [5]). Further, the cell count was 6940 in assay [1] (setting [6]) and 8130 in assay [1] (setting [7]). In addition, the figures for the z-score in assay [2] (setting [8]), in assay [2] (setting [9]) and in assay [3] were -0.72 (inactive), 0.542 and 1.56 (inactive), respectively.

For `Cc1cnc(NCCCn2cccn2)nc1-c1cnn(C)c1`, the fold change in assay [1] (setting [4]) was 0.862 (inactive); in assay [1] (setting [5]), 1.64. For the same molecule, the cell count amounted to 9190 in assay [1] (setting [6]) and 10700 in assay [1] (setting [7]). In addition, the z-score was -0.223 (inactive) in assay [2] (setting [8]), -0.0144 in assay [2] (setting [9]) and -0.51 (inactive) in assay [3].

As for `Nc1nc(-c2ccc(O)cc2)cs1`, the fold change in assay [1] (setting [4]) was 0.871 (inactive); in assay [1] (setting [5]), 0.369. In addition, the cell count came to 7600 in assay [1] (setting [6]) and 8730 in assay [1] (setting [7]). The z-score is -0.885 (inactive) in assay [2] (setting [8]), 0.17 in assay [2] (setting [9]) and 0.145 (inactive) in assay [3].

For the molecule `CCC1OC(=O)C(C)C(OC2C[C@@](C)(OC)C(O)C(C)O2)C(C)C(OC2OC(C)CC(N(C)C)C2O)[C@](C)(OC)CC(C)C(=O)C(C)C(O)[C@]1(C)O` (stereo not given in full), the fold change in assay [1] (setting [4]) was 0.943 (inactive) and 0.989 (inactive); in assay [1] (setting [5]), 1.76 and 0.873. Further, the cell count in assay [1] (setting [6]) is 9620 and 10500; in assay [1] (setting [7]) it was 10200 and 10600. Also, the z-score in assay [2] (setting [8]) is -0.386 (inactive); in assay [2] (setting [9]), 0.552; in assay [3], -0.175 (inactive).

`O=C(c1cccc2nccnc12)N1CCc2[nH]nc(COc3ccccc3)c2C1`: the fold change in assay [1] (setting [4]) is 0.845 (inactive); in assay [1] (setting [5]), 1.54. Also, the values for the cell count in assay [1] (setting [6]) and in assay [1] (setting [7]) were 8640 and 10200, respectively. The z-score in assay [2] (setting [8]) was -0.113 (inactive); in assay [2] (setting [9]), -0.39; in assay [3], -0.45 (inactive).

For the molecule `Cc1ccc(-n2cc(-c3nc4c(cnn4Cc4cccnc4)[nH]3)cn2)cc1`, the fold change in assay [1] (setting [4]) is 0.858 (inactive); in assay [1] (setting [5]) it was 2.02. The cell count in assay [1] (setting [6]) was 7150; in assay [1] (setting [7]) it was 8340. Also, the z-score in assay [2] (setting [8]) is 0.697 (inactive); in assay [2] (setting [9]), 0.0385; in assay [3], -0.445 (inactive).

As for `COc1nc2ccccc2cc1-c1nnc2ccccn12`, the fold change in assay [1] (setting [4]) is 0.94 (inactive); in assay [1] (setting [5]), 1.24. Moreover, the cell count was 7160 in assay [1] (setting [6]) and 7610 in assay [1] (setting [7]). For the same molecule, the values for the z-score in assay [2] (setting [8]), in assay [2] (setting [9]) and in assay [3] were -0.729 (inactive), -1.23 and -0.505 (inactive), respectively.

The record behind these values is PubChem BioAssay.
